AT treatment: candidate therapy for ataxia-telangiectasia. F2112 A-T fibroblasts, KAP-1 phosphorylation AlphaLISA; neocarzinostatin DNA damage 30 min before lysis. actives 0.19% (n = 320,000). AID 485349. Potency, µM (highest dose often 57.5 µM), without a hit: at the highest dose activation, usual class: activators; also: potency is read from the fitted curve at half-maximal effect; % of control where 0% means no effect; nearly all actives have a fitted effect of over 45% in size
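hTERT-immortalized A-T patient fibroblasts (F2112), 500 cells/well in OPTI-MEM, 1% FBS, got compounds for 60 min, then NCS for 30 min at 37C. Lysates were then assayed for phospho-KAP-1 by AlphaLISA (anti-pKAP1 donor, anti-KAP1 acceptor beads), 6 hr at 25C.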
Vif-A3F inh: inhibitors of Vif-A3F interaction. Potency, µM (doses to about 46.1 µM), inactives show top-dose activity, negative = active. HeLa A3F-eYFP + Vif (tagged APOBEC3F with the HIV-1 protein that degrades it), YFP fluorescence increase. actives 0.2% (n = 390,000); also: potency is read from the fitted curve at half-maximal effect; % of control where 0% means no effect; nearly all actives have a fitted effect of over 65% in size
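Fluorescence increase (Ex 488/Em 500-530) after overnight compound treatment at 37 deg C flags inhibition of Vif-driven A3F-eYFP loss in stable HeLa A3F-eYFP/Vif cells seeded overnight beforehand.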
TRPML1 ag: agonists of human TRPML1 channel | Q9GZU1 | TRPML1-expressing cells, Ca2+ dye fluorescence, FDSS | activation, % (test concentration not listed) | actives 0.12% (n = 410,000); in the data active = activation above about 50%; inconclusive = mostly about 30% to 49%; also: 0% is about no effect
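Calcium fluorescence on an FDSS kinetic reader gave the read-out. Tet-induced TRPML1-DL cells were plated overnight, dye-loaded (Ca8 with quencher, 45-90 min, room temperature, dark), then read 110 s after compound addition, and again 110 s after 4uM final 54-4 (EC80).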
TRPML1 blocker: human mucolipin-1 channel inhibition. Q9GZU1. activity change, negative = inhibition, % (test concentration not listed). TRPML1-inducible cells, Ca2+ dye fluorescence, FDSS; active compounds read low; inhibition of EC80 agonist-evoked calcium signal. AID 624415. actives 0.02% (n = 390,000); in the data active = activity change below about -50%; inconclusive = between about -30% and that limit;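 also: stimulus is agonist 54-4 at its EC80 concentration; % is scaled to controls: 0 for no effect and ±100 for the full control effect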
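Tet-induced TRPML1-DL cells loaded with Ca8 no-wash calcium dye were read kinetically on FDSS. Compound addition was followed by EC80 agonist 54-4 (4 uM final); inhibition was read over 110 s.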
Vif-APOBEC3G blk: inhibitors of Vif-APOBEC3G interaction; Q9HC16; HeLa A3G-eYFP + Vif (tagged APOBEC3G with the HIV-1 protein that degrades it), YFP fluorescence, overnight; Potency, µM (top dose mostly 46.1 µM), for inactives: at the top dose activity, negative = active, hits mostly inhibitors; actives 0.076% (n = 410,000); AID 602310; also: potency is read from the fitted curve at half-maximal effect; % is scaled to controls: 0 for no effect and ±100 for the full control effect; nearly all actives have a fitted effect of over 60% in size
Target sequence (Q9HC16 whole entry, looked up): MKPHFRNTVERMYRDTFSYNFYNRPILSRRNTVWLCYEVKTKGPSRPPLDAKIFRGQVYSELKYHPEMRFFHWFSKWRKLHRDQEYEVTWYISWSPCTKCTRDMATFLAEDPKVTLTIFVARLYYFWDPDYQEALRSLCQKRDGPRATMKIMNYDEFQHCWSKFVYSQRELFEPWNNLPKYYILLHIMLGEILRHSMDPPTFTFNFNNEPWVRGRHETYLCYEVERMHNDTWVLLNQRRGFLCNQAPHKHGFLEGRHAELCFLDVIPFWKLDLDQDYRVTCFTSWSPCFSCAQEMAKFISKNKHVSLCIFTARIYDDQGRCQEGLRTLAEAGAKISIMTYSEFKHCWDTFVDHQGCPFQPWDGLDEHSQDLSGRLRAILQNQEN
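Read-out is eYFP fluorescence (Ex 488/Em 500-530) from Vif-expressing HeLa A3G-eYFP cells; more signal means A3G escaped Vif-mediated degradation. Cells plated overnight, compound pinned in, incubated overnight at 37 deg C.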
The depositor's hits bear a star. Most compounds without a hit are left out; they make up all but 0.54% or so of the library. Unless noted, calls follow the shape of the dose curve; as a rule, active = well fitted curve in the direction sought with a large enough effect; inconclusive = small, poorly fitted or top-dose-only effect, or another doubt; inactive = no such curve, though single readings can be large; an effect the other way counts as inactive or inconclusive.

CN=Cc1nc(-c2ccccc2)oc1O was read as AT treatment -3%, Vif-A3F inh 3%, TRPML1 ag -1, TRPML1 blocker 4 and Vif-APOBEC3G blk 1%.
CCC(=O)N1CCc2cc(Br)cc(S(=O)(=O)CCC(=O)N(C)c3cccc(C)c3)c21 was read as AT treatment 11%, Vif-A3F inh 1%, TRPML1 ag 2, TRPML1 blocker 19 and Vif-APOBEC3G blk 0%.
Screening O=c1oc2cc(O)ccc2cc1-c1nnc(Nc2ccccc2F)s1 returned TRPML1 ag 71* and TRPML1 blocker 3.
`CCOC(=O)N1CCC(=NNc2nc3ccccc3s2)CC1` gave AT treatment -1%, Vif-A3F inh -4%, TRPML1 ag 1, TRPML1 blocker -12 and Vif-APOBEC3G blk 0%.
Screening Cc1cccc(NC(=O)Cn2c(=O)oc3cc(S(=O)(=O)N4CCCCCC4)ccc32)c1 returned TRPML1 ag 3 and TRPML1 blocker -17.
Screening Cc1ccc(C(=O)Nc2ccc3c(c2)N(C)C(=O)c2ccccc2S3)cc1F returned Vif-A3F inh 2%, TRPML1 ag 2, TRPML1 blocker -1 and Vif-APOBEC3G blk -13%.
For Cc1ccc(Cl)c2c(N=Nc3ccccc3)c(O)[nH]c12 the results were AT treatment -4%, Vif-A3F inh 8.9µM*, TRPML1 ag 1, TRPML1 blocker 9 and Vif-APOBEC3G blk -13%.
COc1cc(C2c3cc4c(cc3C(OC3OC5COC(c6cccs6)OC5C(O)C3O)C3COC(=O)C23)OCO4)cc(OC)c1O (configuration not stated) was read as AT treatment 35µM*, Vif-A3F inh inconclusive, TRPML1 ag 0, TRPML1 blocker -1 and Vif-APOBEC3G blk inconclusive.
`Cc1ccc(C)c(-c2csc(Nc3ncccn3)n2)c1` gave AT treatment 3.2µM*, Vif-A3F inh 1%, TRPML1 ag 0, TRPML1 blocker 11 and Vif-APOBEC3G blk 3%.
For CC(C)c1ccc(Cn2cnc3c(cnn3C(C)(C)C)c2=O)cc1 the results were TRPML1 ag 2, TRPML1 blocker 9 and Vif-APOBEC3G blk 1%.
Screening C/C=C\C=C/C(=O)Nc1cccc(C2=NOC3(C2)C[C@@H](C(N)=O)N(C(=O)COc2ccc(Cl)cc2)C3)c1 (some centres not stated) returned AT treatment 3.2µM*, Vif-A3F inh 2%, TRPML1 ag 0, TRPML1 blocker -24 and Vif-APOBEC3G blk -8%.
For CCCCC1=CC2=CC(=O)C(C)(OC(=O)CC)C(=O)C2=CN1CCc1ccccn1 (configuration not stated) the results were AT treatment -13%, Vif-A3F inh 4%, TRPML1 ag 0, TRPML1 blocker -54* and Vif-APOBEC3G blk 0%.
For COCCn1c(=O)[nH]c2cc(C(=O)Nc3ccc(OC)cc3)ccc2c1=O the results were Vif-A3F inh -2%, TRPML1 ag 1, TRPML1 blocker 1 and Vif-APOBEC3G blk 3%.
Screening Nc1ccc(/C=C/c2nccc3ccccc23)cc1 returned TRPML1 ag 3 and Vif-APOBEC3G blk inconclusive.
For Cc1ccc(S(=O)(=O)Nc2nc3ccccc3nc2Nc2cccc(S(=O)(=O)N3CCCC3)c2)cc1 the results were AT treatment 2%, Vif-A3F inh 7.1µM* and Vif-APOBEC3G blk -268%.
Screening C/C(=C\C=C(C#N)C#N)c1cc(C#N)c(N)o1 returned AT treatment -1%, Vif-A3F inh -27%, TRPML1 ag 54*, TRPML1 blocker 3 and Vif-APOBEC3G blk -8%.
Screening COc1ccc(Cn2c3ccc(OC)cc3c3nc4ccccc4nc32)cc1 returned AT treatment 5%, Vif-A3F inh inconclusive, TRPML1 ag 2, TRPML1 blocker -8 and Vif-APOBEC3G blk -5%.
Screening CCCSc1nnc(N2C(=O)C(O)=C(C(=O)c3ccco3)C2c2ccccc2F)s1 (configuration not stated) returned AT treatment -4%, Vif-A3F inh 3.2µM*, TRPML1 ag 0, TRPML1 blocker -3 and Vif-APOBEC3G blk inconclusive.
Screening CCC(C)Sc1cccc(-c2nc3cc(C)ccn3c2NC2CCCCC2)c1 (configuration not stated) returned AT treatment 34%, Vif-A3F inh 22µM*, TRPML1 ag -1, TRPML1 blocker -14 and Vif-APOBEC3G blk -8%.
For CC(=O)Nc1ccc(-n2nnnc2SCC(=O)NC2CCCC2)cc1 the results were AT treatment -1%, Vif-A3F inh inconclusive, TRPML1 ag 0, TRPML1 blocker -15 and Vif-APOBEC3G blk 2%.
For C#CCOCCOCCOCCNc1nc(N2CCN(C(=O)[C@H]([C@@H](C)CC)n3cc([C@@H](N)CO)nn3)CC2)nc(N2CCN(C(=O)[C@H]([C@@H](C)CC)n3cc([C@@H](N)CC(C)C)nn3)CC2)n1 the results were AT treatment 13%, Vif-A3F inh 4%, TRPML1 ag -1, TRPML1 blocker -3 and Vif-APOBEC3G blk 1%.
CCOC(=O)c1cnc2cc(C(F)(F)F)ccc2c1N1CCN(c2cccc(Cl)c2)CC1 was read as Vif-A3F inh -10%, TRPML1 ag 1, TRPML1 blocker -9 and Vif-APOBEC3G blk 2%.
`CCN(CC)c1ccc2cc(-c3nnc(-c4ccncc4)o3)c(=O)oc2c1` gave AT treatment 17%, Vif-A3F inh -418%, TRPML1 ag 116*, TRPML1 blocker inconclusive and Vif-APOBEC3G blk 2%.
Screening CCCOc1ccc(C(=O)Nc2cccc(NC(=O)c3ccc(Cl)cc3Cl)c2)cc1 returned Vif-A3F inh inconclusive, TRPML1 ag -1, TRPML1 blocker 16 and Vif-APOBEC3G blk 13µM*.
`CC(=O)Nc1ccc(C2=CC(=O)C[C@H](c3ccc(Cl)cc3)C2)cc1` gave AT treatment 0%, Vif-A3F inh 22µM*, TRPML1 ag 1, TRPML1 blocker 12 and Vif-APOBEC3G blk inconclusive.
Screening COC(=O)c1ccc2c(=O)n(CCN3CCOCC3)c(SCC(=O)c3ccccc3)nc2c1 returned AT treatment 18µM*, Vif-A3F inh 1%, TRPML1 ag 1, TRPML1 blocker 11 and Vif-APOBEC3G blk 4%.
For C=C(C)Cn1c(C)cc(C)c(S(=O)(=O)c2ccc(C)cc2)c1=O the results were AT treatment 18%, Vif-A3F inh -26%, TRPML1 ag 0, TRPML1 blocker 9 and Vif-APOBEC3G blk 3%.
Screening CCOc1ccccc1NC(=O)C1CCN(S(=O)(=O)c2ccc3[nH]c(=O)oc3c2)CC1 returned Vif-A3F inh -1%, TRPML1 ag 1, TRPML1 blocker 13 and Vif-APOBEC3G blk -3%.
For Cc1cc2nc(SCCOC(=O)Nc3ccccc3)nc(C)c2cc1C the results were AT treatment 1%, Vif-A3F inh 0%, TRPML1 ag 2, TRPML1 blocker 17 and Vif-APOBEC3G blk 0%.
Screening Cc1ccc(S(=O)(=O)c2nnn3c2nc(NCc2ccc4c(c2)OCO4)c2sccc23)cc1C returned Vif-A3F inh 4%, TRPML1 ag 1, TRPML1 blocker 9 and Vif-APOBEC3G blk 0%.
`Cc1ccc(S(=O)(=O)Nc2cc(C(F)(F)F)ccc2N2CCOCC2)cc1C` gave AT treatment 2%, Vif-A3F inh -16%, TRPML1 ag 85*, TRPML1 blocker -11 and Vif-APOBEC3G blk 0%.
`O=C(NC1CCCCCC1)c1cc2c(Cl)nc3ccccc3c2s1` gave Vif-A3F inh -9%, TRPML1 ag -1, TRPML1 blocker 19 and Vif-APOBEC3G blk 2%.
